# Hits are enriched below; roughly 19% of the tested compounds scored in any of these assays.
# TGFb SMAD3 inh: blocks TGF-b signaling | Potency, µM (highest dose often 46.1 µM), for the others: at the highest dose activity, negative = inhibition, usual class: inhibitors | 410,000 compounds, 1.2% hits | HepG2 CAGA-GFP TGF-b/SMAD3 reporter, GFP fluorescence, 18 h; TGF-beta stimulated, 500 pg/mL final; further: potency means the concentration at half of the fitted maximal effect; on the % scale 0 is the no-effect control and ±100 the full control effect; nearly all actives have a fitted effect of over 65% in size
#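 Smad-responsive CAGA-GFP expression was quantified in HEPG2 cells exposed to compounds and 500 pg/mL final TGF-beta for 18 h at 37 degrees C; unstimulated wells defined full inhibition.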
# IL1B secr inh: inflammasome signaling inhibition, IL-1 beta readout | activity change, % at 57.5 µM | 360,000 compounds, 4.7% hits | THP-1 LPS/ATP IL-1B secretion, AlphaLISA, 16 h; hits give low values; in the data active means activity change below about -50%; inconclusive means mostly about -30% to -49%; further: on the % scale 0 is the no-effect control and ±100 the full control effect
#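 THP-1 cells pretreated 1 hr with compounds (up to 57.5 uM final), then stimulated with LPS (250 ng/mL final) plus ATP (1.25 mM final); secreted IL-1B measured by AlphaLISA after 16 hr, decreased signal indicating inhibition.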
# TDP1 cell CPT: DT40-hTDP1 cell growth loss with CPT; chicken DT40 Tdp1-/-;hTDP1 cells + 20 nM CPT, ATP luminescence, 48 h; Potency, µM (highest dose often 46.2 µM), without a hit: at the top dose activity change, negative = growth inhibition, actives largely listed as inhibitors; 420,000 compounds, 12% hits; AID 686979; further: potency means the concentration at half of the fitted maximal effect; on the % scale 0 is the no-effect control and ±100 the full control effect; nearly all actives have a fitted effect of over 55% in size
#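 Cell growth measured by CellTiter-Glo luminescence after a minimum 48 h, 37 C compound exposure with 20 nM CPT in Tdp1-knockout DT40 cells stably expressing hTDP1, seeded 400/well; qHTS titration format.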
# TDP1 cell noCPT: qHTS for Inhibitors of human tyrosyl-DNA phosphodiesterase 1 (TDP1): qHTS in cells in absence of CPT | 420,000 compounds, 15% hits | Potency, µM (series often up to 46.2 µM), for inactives: top-dose activity change, negative = growth inhibition, hits mostly inhibitors | DT40 Tdp1-/- hTDP1 cells, no CPT, ATP luminescence, 48 h; further: potency means the concentration at half of the fitted maximal effect; on the % scale 0 is the no-effect control and ±100 the full control effect; nearly all actives have a fitted effect of over 55% in size
#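 A cellular qHTS used chicken DT40 cells lacking endogenous Tdp1 but carrying stably transfected human TDP1. Compounds were applied without camptothecin, and cell growth kinetics were judged by ATP-dependent luminescence after ≥48 hr.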
# HepG2 viability: kills HepG2 cells in TGF-b inhibitor counter-screen | 410,000 compounds, 0.76% hits | HepG2 CAGA-GFP viability, ATP luminescence, 18 h | Potency, µM (series often up to 46.1 µM), inactives show at the highest dose activity change, negative = cytotoxicity, hits mostly cytotoxic; further: potency means the concentration at half of the fitted maximal effect
#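 CellTiter-Glo luminescence gave cytotoxicity after 18 hours at 37 degrees C. The cells were HepG2 CAGA-GFP in 1% FBS DMEM, stimulated with 500 pg/mL TGF-beta after compound addition. %Activity was normalised to no-cell wells (complete cell-killing) and DMSO (no toxicity), and curves were fitted and classified.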
# S-ASM inh: human S-ASM enzyme inhibition; placental ASM, HMU-PC fluorogenic substrate, 60 min; P17405; Potency, µM (highest dose often 57.5 µM), inactives show top-dose activity change, negative = inhibition, usual class: inhibitors; 340,000 compounds, 0.006% hits; further: potency means the concentration at half of the fitted maximal effect
# Target sequence (P17405 47-631 limits assumed): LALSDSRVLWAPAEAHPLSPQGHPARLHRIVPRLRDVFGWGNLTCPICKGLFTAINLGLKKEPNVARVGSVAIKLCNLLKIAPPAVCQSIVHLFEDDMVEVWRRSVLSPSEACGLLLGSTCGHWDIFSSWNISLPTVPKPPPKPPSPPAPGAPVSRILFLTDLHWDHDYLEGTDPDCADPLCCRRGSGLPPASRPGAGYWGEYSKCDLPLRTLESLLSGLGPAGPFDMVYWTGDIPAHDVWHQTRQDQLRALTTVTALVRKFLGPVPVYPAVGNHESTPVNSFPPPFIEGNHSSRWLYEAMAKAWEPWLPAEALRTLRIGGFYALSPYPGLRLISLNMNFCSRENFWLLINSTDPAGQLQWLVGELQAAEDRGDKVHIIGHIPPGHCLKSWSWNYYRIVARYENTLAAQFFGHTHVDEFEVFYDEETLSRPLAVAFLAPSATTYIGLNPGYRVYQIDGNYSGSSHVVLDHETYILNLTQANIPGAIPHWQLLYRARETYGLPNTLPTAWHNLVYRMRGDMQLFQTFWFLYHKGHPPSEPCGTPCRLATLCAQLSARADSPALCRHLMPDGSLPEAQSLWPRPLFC
#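 HMU-PC0 cleavage (9 uM final) by human placental ASM, 60 min at 37 °C following 10 min compound exposure at RT; stopped at pH 10, fluorescence Ex 386/Em 447 nm.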
# * marks the source's active call; other numbers are inactive results; ? = inconclusive; nt = not tested or not shown. Unless noted, the call rests on the fitted dose curve; in most records, active means well fitted curve in the direction sought with a large enough effect; inconclusive means small, poorly fitted or top-dose-only effect, or another doubt; inactive means no such curve, though single readings can be large; an effect the other way counts as inactive or inconclusive.
SMILES,TGFb SMAD3 inh,IL1B secr inh,TDP1 cell CPT,TDP1 cell noCPT,HepG2 viability,S-ASM inh
Cc1cc(-c2ccc(C)c(S(=O)(=O)NCCCN3CCN(c4ccccc4)CC3)c2)on1,?,-7,?,23µM*,-33%,-4%
CCc1cccc(NC(=O)c2nnn(Cc3ccc(SC)cc3)c2N)c1,-28%,nt,-2%,-2%,-28%,nt
O=C(NCCC1=CCCCC1)C1CCN(C(=O)N2CCOc3ccccc32)CC1,?,nt,?,?,-22%,nt
CCn1cc(C(=O)NCCCN(CC(C)C)CC(C)C)c(=O)c2cc(S(=O)(=O)N(C)C3CCCCC3)ccc21,6%,-2,?,?,-22%,4%
C/C(CC1CC(C)OC1=O)=N\NC(N)=S (stereo not drawn),2%,22,-11%,15%,-10%,-3%
COc1ccc(Cn2cc(S(=O)(=O)c3ccc(Cl)cc3)c(=O)c3cc4c(cc32)OCO4)cc1,?,nt,3%,-15%,-1%,nt
O=C1CC[C@@H](OCc2ccccc2)CCN1CC[C@H](Sc1ccccc1)c1ccccc1,?,21,16µM*,18µM*,-4%,-5%
Cc1ccccc1C(=O)Oc1c(Sc2ccccc2)c(C)nn1C(C)(C)C,-20%,nt,?,15µM*,-43%,nt
COc1cc(-c2cnc3c(NC=O)cc(-c4cccc(C(F)(F)F)c4)cn23)cc(OC)c1OC,?,24,5.8µM*,5.2µM*,-47%,nt
CCOc1ccc(C(=O)NC(C(=O)NCCc2ccc(OC(F)F)cc2)C(C)C)cc1 (stereo not drawn),2%,8,-7%,-16%,-10%,-4%
CCc1ccc(-c2nc3c(c(SCc4ccccc4F)n2)Cc2c(CO)cnc(C)c2O3)cc1,-16%,nt,-1%,5%,-1%,nt
CCc1ccc(CNC(=O)CN(c2ccc(C)cc2)S(=O)(=O)N(C)C)cc1,?,nt,-15%,?,-15%,nt
COc1ccc2cc3c(N)c(C(=O)NCc4ccco4)sc3nc2c1,0%,-63*,?,?,-34%,-4%
Cc1nc2ccccc2c2nc3ccccc3n12,-8%,-6,?,21µM*,-2%,-4%
CN1/C(=C\C(=O)Nc2ccc(Cl)cc2)C(C)(C)c2ccccc21,?,-58*,?,?,-23%,-20%
Cc1ccc(-n2[nH]c3c4c(ccc3c2=O)C(=O)c2ccccc2C4=O)cc1,9%,-4,-8%,-21%,-7%,4%
CCCCCCCCCC[n+]1ccc(/C=C/c2c(C)[nH]c3ccccc23)c2ccccc21,2.5µM*,nt,0.79µM*,1µM*,3.2µM*,nt
CCOc1ccc(OCCn2c(S(=O)(=O)O)nc3c(N)ncnc32)cc1,-5%,3,-5%,18%,5%,6%
O=C(NC1CCCC1)C1c2ccccc2OCC(=O)N1Cc1ccc2c(c1)OCO2 (stereo not drawn),nt,-4,-7%,?,nt,nt
CCC(=O)N1Cc2cc(C(=O)Nc3nccs3)nc(-c3cccc(-c4ccccc4OC)c3)c2[C@H]1CCO,nt,?,?,16µM*,nt,nt
COc1ccccc1C(CNC(=O)COc1cc(C)ccc1Cl)N1CCCC1 (stereo not drawn),-13%,-64*,?,?,-31%,3%
CCOc1c([N+](=O)[O-])cc2c(C)c(C(=O)N3CCN(C)CC3)oc2c1OCC,0%,3,17%,16µM*,-3%,8%
CC1CCC(NC(=O)C2(C)Cc3ccccc3C(=O)N2Cc2ccc(F)cc2)CC1 (stereo not drawn),nt,nt,?,?,0%,nt
O=C(Cc1ccc2ccccc2c1)NO,nt,nt,4%,-9%,nt,nt
COc1ccc(NC(=O)CSc2nnc(Cc3ccccc3)c(=O)n2N)cc1OC,-2%,-23,1%,-5%,10%,-2%
Cc1ccc(C(=O)OCC(=O)Nc2cc(C(C)(C)C)no2)c(C)c1,?,-9,?,?,-101%,-15%
